ATXN viability – cell viability loss in ATXN counter-screen. S2 cells (HEK-293 line with an ATXN2-luciferase reporter) viability, CellTiter-Fluor protease fluorescence, 24 h. 400,000 tested, 0.49% active. AID 651635. Potency, µM (highest dose often 56.7 µM), hits mostly cytotoxic; note: potency is the fitted concentration of half-maximal effect; nearly all actives have a fitted effect of over 40% in size
IL-1B inflam inh – inhibitors of inflammasome signaling (IL-1 beta secretion). THP-1 LPS/ATP IL-1B secretion, AlphaLISA, 16 h; active compounds read low. activity change, % at 57.5 µM. 360,000 tested, 4.7% active. AID 743279; in the data active = activity change below about -50%; inconclusive = mostly about -30% to -49%; note: % is set by controls: 0 for no effect and ±100 for the full control effect
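Secreted IL-1B measured by AlphaLISA bead assay after 16 h compound exposure of THP-1 cells; compounds (final up to 57.5 uM) added 1 h before LPS (250 ng/mL) and ATP (1.25 mM) stimulation; lower signal means less secretion.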
PINK1 modulator – modulators of PINK1 expression; PINK1 immunofluorescence, high-content cytometry, 24 h; Potency, µM (highest dose often 76.6 µM), for inactives: at the highest dose activation (PINK1 increase), actives largely listed as activators; 410,000 tested, 0.2% active; active = well fitted activation curve with a large enough effect; inconclusive = small, poorly fitted or top-dose-only effect; cell line not stated here; note: potency is the fitted concentration of half-maximal effect; % of control where 0% means no effect; nearly all actives have a fitted effect of over 65% in size
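A stable cell line was treated with compounds at 5 concentrations for 24 hours, with CCCP as control. PINK1 levels and mitochondrial localization were measured by immunofluorescence with mitochondrial, cell and nuclear markers after fixation, read by laser-scanning cytometry.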
SW480 rereplic – induces DNA re-replication in SW480 colon adenocarcinoma cells; SW480 DNA re-replication, Hoechst DNA content imaging, 48 h; Potency, µM (series often up to 46.1 µM), inactives show at the highest dose re-replication activation, actives largely listed as activators; 340,000 tested, 1.8% active; AID 624297; note: potency is the fitted concentration of half-maximal effect; % of control where 0% means no effect; nearly all actives have a fitted effect of over 55% in size
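Readout is total intensity of Hoechst-stained nuclei, excited at 405 nm and collected at 500-530 nm. Compound treatment lasted 48 hr at 37 C in 5% CO2 before staining.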
MCF10A rereplic – DNA re-replication induction in MCF 10a cells. 350,000 tested, 2.9% active. Potency, µM (top dose mostly 46.1 µM), for inactives: at the highest dose activity, positive = re-replication, most hits filed as activators. MCF 10A DNA re-replication, Hoechst nuclear intensity, 48 h; note: potency is the fitted concentration of half-maximal effect; % of control where 0% means no effect; nearly all actives have a fitted effect of over 50% in size
ATXN2 expr inh – reduces ATXN2 reporter expression in HEK-293 cells; HEK-293 ATXN2-luciferase reporter, luminescence, 24 h; Potency, µM (doses to about 57 µM), for inactives: at the top dose activity change, negative = inhibition, usual class: inhibitors; 360,000 tested, 0.72% active; note: potency is the fitted concentration of half-maximal effect; % is set by controls: 0 for no effect and ±100 for the full control effect; nearly all actives have a fitted effect of over 55% in size
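ATXN2-luciferase reporter cells (luciferase flanked by upstream and downstream ATXN2 gene portions) were treated 24 h at 37 °C with compounds at up to 57 uM. SteadyGlo luminescence gave expression; GF-AFC fluorescence gave viability.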
* marks the source's active call; other numbers are inactive results; i = inactive; ? = inconclusive; . = no result shown; [ ] = dose if it differs, or a comment. This is a sample that favours compounds with a hit; in the whole collection about 7.1% have one here. Unless noted, calls come from the whole dose curve; as a rule, active = well fitted curve in the direction sought with a large enough effect; inconclusive = small, poorly fitted or top-dose-only effect, or another doubt; inactive = no such curve, though single readings can be large; an effect the other way counts as inactive or inconclusive.

SMILES	ATXN viability	IL-1B inflam inh	PINK1 modulator	SW480 rereplic	MCF10A rereplic	ATXN2 expr inh
C(=N\Nc1nc2ccccc2s1)/c1ccccn1	?	-95*	?	?	?	?
CCNc1sc(C(=O)c2cccs2)c(N)c1-c1nc2ccccc2s1	i	-2	8%	0.82µM*	?	-13%
CC(=O)Nc1cc2c(cc1[N+](=O)[O-])-c1ccc(F)cc1C2	i	-81*	25%	?	12%	18%
Cc1cccc(NC(=O)c2ccc(-c3nc(CSc4ccccc4)c(C)o3)cc2)c1C	?	.	5%	.	.	-4%
COc1ccc(N2CCN(C3C(=O)c4ccccc4N3C(C)=O)CC2)cc1 (stereo unspecified)	.	.	0%	.	.	.
Cc1sc2ncnc(N3CCC(C(=O)NNC(=O)COc4ccccc4F)CC3)c2c1C	?	6	1%	1%	?	3%
CC1(C)CC(=O)c2cc(-c3nc(-c4ccc(Cl)cc4)cs3)c(=O)n(-c3ccc(Cl)cc3)c2C1	i	.	-1%	.	.	-2%
O=C(NCC1Cc2cccc(-c3cnccn3)c2O1)C1COc2ccccc2O1 (stereo unspecified)	i	.	1%	.	.	.
COC(=O)N/N=C/c1ccccc1OCc1ccccc1	i	-14	4%	0%	14%	6%
Cc1ccc(S(=O)(=O)N(C)CCN(C)c2nc(-c3cccs3)nc3ccccc23)cc1	.	.	1%	.	.	.
Cc1nc2c(-c3ccc(Cl)cc3)c(C)[nH]n2c(=O)c1Cc1ccccc1	?	109	35µM*	?	?	?
Cc1ccc(C2=CC(c3ccccc3F)n3c(nc4ccccc43)N2)cc1C (stereo unspecified)	i	.	6%	.	.	-9%
COc1ccc(NC(=O)N(C)[C@H]2C[C@H]3c4[nH]c5ccc(-c6ccc7c(c6)OCO7)cc5c4CCN3C[C@H]2[C@H](C)O)cc1	20µM*	-12	10%	.	.	16µM*
O=C(Oc1c(CN2CCOCC2)cc(Cl)c2cccnc12)c1ccccc1Cl	?	-91*	2%	17%	?	?
Cc1ccc(C(c2nnnn2Cc2cccs2)N2CCN(Cc3ccc4c(c3)OCO4)CC2)cc1 (stereo unspecified)	?	-64*	-2%	?	-7%	-20%
CN(C)NC(=S)Nc1cccc(C(F)(F)F)c1	i	.	0%	16%	-8%	4%
Cc1cnc(-n2ncc(C(=O)NCCc3cccnc3)c2C)nc1-c1ccc(F)cc1	i	.	0%	.	.	.
Cc1nn(C)c(C)c1S(=O)(=O)N(CC(=O)N1CCN(c2ccccc2)CC1)c1ccc(C(C)C)cc1	.	.	0%	.	.	.
CCOC(=O)Nc1ccc2c(c1)N(C(=O)CCN(C)C)c1ccccc1CC2	i	-69*	0%	10%	?	8%
COc1ccc(N2CCN(C(CNC(=O)C(=O)NCc3ccc(F)cc3)c3cccnc3)CC2)cc1 (stereo unspecified)	i	.	1%	.	.	1%
Cc1ccc(-c2ccc(=O)n(CC(=O)NC(C)c3ccccc3)n2)cc1 (stereo unspecified)	i	.	3%	.	.	-6%
O=C(Oc1ccc2[nH]cc(CCN3C(=O)c4ccccc4C3=O)c2c1)c1ccco1	i	-23	.	-8%	12µM*	17%
Cc1[nH]c2ccccc2c1CN1CCC(Cc2ccccc2)CC1	i	-85*	0%	?	21%	-29%
COc1ccc(Br)c2c1-c1nc(NC(=O)c3ccc(F)cc3)sc1C2	i	.	2%	.	.	-5%
Clc1ccc2c(c1)-c1nnc(Br)n1-c1ccccc1S2	i	-55*	0%	-3%[9.22 µM]	8%	-2%
Cc1[nH]c2ccccc2c1CCN(Cc1cccnc1)C(=S)Nc1cccc(F)c1	i	-70*	-1%	0%	15%	-13%
COc1ccc(CCN(C)CC(=O)Nc2ccc(F)c(Cl)c2)cc1OC	i	-58*	0%	4%	14%	-23%

Screens (PubChem BioAssay)
